Screening results: PubChem BioAssay, National Center for Advancing Translational Sciences (NCATS)
Rows were chosen to be rich in hits. Some 5.4% of all compounds tested hit in one or more screens of this group.
HPGD block = qHTS Assay for Inhibitors of HPGD (15-Hydroxyprostaglandin Dehydrogenase). purified HPGD, NADH fluorescence kinetic, PGE2 substrate. Potency, µM, most hits filed as inhibitors. 150,000 compounds, 4.3% hits; active = well fitted inhibition curve with a large enough effect, not every such curve was filed as active; inconclusive = small, poorly fitted or top-dose-only effect, or another doubt; inactive = no such curve, though single readings can be large or run the other way
Target sequence (P15428 whole entry, looked up): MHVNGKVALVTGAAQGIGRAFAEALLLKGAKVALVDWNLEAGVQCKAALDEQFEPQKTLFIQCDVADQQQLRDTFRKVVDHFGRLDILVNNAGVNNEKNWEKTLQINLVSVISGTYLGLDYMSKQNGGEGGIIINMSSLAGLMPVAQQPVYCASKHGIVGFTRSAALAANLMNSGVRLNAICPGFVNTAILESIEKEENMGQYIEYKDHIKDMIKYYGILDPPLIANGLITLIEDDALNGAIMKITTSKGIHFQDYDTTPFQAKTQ
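NADH formation kinetics: reaction with 30 uM PGE2 and 1 mM NAD+ (final), 20 nM enzyme, Tris-HCl pH 8 with Tween 20, after 15 min compound preincubation at room temperature. Fluorescence change, last versus first of five reads.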
PNC inhibitor = High Content Assay for Compounds that inhibit the Assembly of the Perinucleolar Compartment | PC3M PTB-GFP, PNC prevalence imaging, 16 h; active compounds read low | activity change (PNC), negative = inhibition, % at 10 µM | 140,000 compounds, 3.1% hits | AID 2417, 2010;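 active = readout at or below -70, meaning at least 70% loss of cells showing the perinucleolar compartment, a nuclear body marking cancer cells; inconclusive = readout between -30 and a set limit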
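Compounds are pinned in duplicate onto adhered PC3M cells stably expressing GFP-tagged PTB and incubated 16 h at 37 C. Cells are then fixed, nuclei stained with Hoechst, and PNC-positive cells counted.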
IMPase Li cell = qHTS Assay for Identifying the Cell-Membrane Permeable IMPase Inhibitors: Potentiation with Lithium | 210,000 compounds, 0.35% hits | Potency, µM (highest dose often 59.4 µM), actives largely listed as inhibitors | CHO-M1 cells, IP1 TR-FRET (IP-One), carbachol + lithium;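 also: IP1 builds up when IMPase is blocked and the TR-FRET signal falls; nearly all actives have a fitted effect of over 50% in size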
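Concentration–response in CHO-M1 cells, lithium-potentiated; 30 min at 37C. IP1 detected by competitive TR-FRET after 10 min lysis at RT. Hill-fitted AC50.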
IMPase inh = qHTS Assay for Identifying the Cell-Membrane Permeable IMPase Inhibitors. 120,000 tested, under 10 active. Inositol monophosphatase 1 (Rattus norvegicus), P97697. AID 901, 2007. inhibition (IP1 accumulation), % at 46.1 µM. CHO-M1 cells, IP1 accumulation, HTRF TR-FRET ratio; active = well fitted curve in the direction sought with a large enough effect in the signal ratio, not every such curve was filed as active; inconclusive = small, poorly fitted or top-dose-only effect, or a change in a side signal; inactive = no such curve, though single readings can be large or run the other way; the % refers to the signal ratio;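 also: cells stimulated with carbachol in lithium chloride buffer; higher means more IMPase inhibition seen as more IP1 and lower FRET ratio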
Target sequence (P97697 whole entry, looked up): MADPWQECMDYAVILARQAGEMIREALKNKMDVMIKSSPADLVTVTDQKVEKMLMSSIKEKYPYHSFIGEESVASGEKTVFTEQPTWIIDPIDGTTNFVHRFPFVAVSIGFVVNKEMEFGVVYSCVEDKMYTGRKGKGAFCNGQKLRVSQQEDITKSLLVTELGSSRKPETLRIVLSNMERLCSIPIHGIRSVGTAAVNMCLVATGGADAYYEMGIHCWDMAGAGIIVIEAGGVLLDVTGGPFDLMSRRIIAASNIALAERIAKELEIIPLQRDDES
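CHO-M1 cells (CHO stably expressing M1 receptor), compound up to 46 uM final, stimulated with carbachol (50 uM as added) in buffer with 50mM LiCl, pH 7.4, 30 min at 37C. Cytosolic IP1 read by TR-FRET; AC50 from Hill fits.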
ALOX15B inhib = qHTS Assay for Inhibitors of 15-hLO-2 (15-human lipoxygenase 2) | 110,000 compounds, 0.56% hits | Potency, µM (doses to about 57.1 µM), hits mostly inhibitors | Polyunsaturated fatty acid lipoxygenase ALOX15B (Homo sapiens), O15296 | purified 15hLO-2, xylenol orange hydroperoxide absorbance | AID 881, 2007; also: nearly all actives have a fitted effect of over 60% in size
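Purified human 15hLO-2 (50 nM final) preincubated with compounds 15 min at room temperature in 25 mM Hepes pH 7.5, 0.01% Triton X-100, then 45 uM arachidonic acid added for 90 min; hydroperoxide detected via ferrous/xylenol orange, 573/405 nm absorbance ratio.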
ALOX12 inhib = qHTS Assay for Inhibitors of 12-hLO (12-human lipoxygenase) | Polyunsaturated fatty acid lipoxygenase ALOX12 (Homo sapiens), P18054 | purified 12-hLO, xylenol orange hydroperoxide absorbance | Potency, µM (top dose mostly 57.1 µM), actives largely listed as inhibitors | 150,000 compounds, 0.12% hits | AID 1452, 2008; also: nearly all actives have a fitted effect of over 55% in size
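Xylenol orange chromogenic assay: hydroperoxide from 12hLO oxidises Fe(II), giving red-shifted Fe(III)-XO absorbance. Conditions: 150 nM enzyme, 40 uM arachidonic acid, 25 mM Hepes pH 7.0, 0.01% Triton X-100, 30 min, room temperature.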
Numbers stand for hits; [ ] = remark or other dose. Unless noted, calls follow the shape of the dose curve; as a rule, active = well fitted curve in the direction sought with a large enough effect; inconclusive = small, poorly fitted or top-dose-only effect, or another doubt; inactive = no such curve, though single readings can be large; an effect the other way counts as inactive or inconclusive.

Results for CSc1nc(-c2ccc(C)cc2)nc(C(Cl)Cl)n1 ?
HPGD block: inactive; PNC inhibitor: -106.0; IMPase Li cell: inactive; IMPase inh: inactive; ALOX15B inhib: inactive; ALOX12 inhib: inactive

How did NC(=O)COC(=O)c1sc2ccccc2c1Cl do in these assays?
IMPase Li cell: inactive

What do the screens show for `O=C(Cn1cnc2c(nnn2Cc2ccccc2)c1=O)c1ccccc1`?
HPGD block: 22µM; PNC inhibitor: inactive; IMPase Li cell: inactive; IMPase inh: inactive; ALOX12 inhib: inactive

Results for COc1ccc(NC(=S)NCc2cccs2)cc1OC ?
IMPase Li cell: inactive

How did COc1ccc(C(c2sc3nc(C)nn3c2O)N2CCc3ccccc3C2)cc1 (stereo not given) do in these assays?
HPGD block: 22µM; PNC inhibitor: inactive; IMPase Li cell: inactive; IMPase inh: inactive; ALOX15B inhib: inactive; ALOX12 inhib: inactive

How did COC(=O)N[C@@H](c1ccc(Br)cc1)C(C(=O)OC)C(=O)OC do in these assays?
HPGD block: inactive; IMPase Li cell: inactive

What do the screens show for `CCCC(=O)Nc1ccc2nn(-c3ccc(CC)cc3)nc2c1`?
IMPase inh: inactive

How did CCNC(=S)NNC(=O)c1cccnc1 do in these assays?
HPGD block: inactive; PNC inhibitor: inactive; IMPase Li cell: inactive; IMPase inh: inactive; ALOX12 inhib: inactive

Results for CCOC(=O)c1sc(NC(=O)CSc2nnnn2-c2ccc(C)c(C)c2)nc1C ?
HPGD block: inactive; PNC inhibitor: inactive; IMPase Li cell: inactive; IMPase inh: inactive; ALOX15B inhib: inactive; ALOX12 inhib: inactive

How did Cc1c(Cl)ccc2c1NC(=O)[C@]21[C@@H]2C(=O)N(Cc3ccccc3)C(=O)[C@@H]2[C@@H]2CCCN21 do in these assays?
HPGD block: inactive; PNC inhibitor: -127; IMPase Li cell: inactive; IMPase inh: inactive; ALOX15B inhib: inactive; ALOX12 inhib: inactive

How did Cc1ccc(N2CCCn3c2nc2c3c(=O)n(CCN3CCOCC3)c(=O)n2C)cc1 do in these assays?
HPGD block: inactive; PNC inhibitor: inactive; IMPase Li cell: inactive; IMPase inh: inactive; ALOX15B inhib: inactive; ALOX12 inhib: inactive

What do the screens show for `Oc1ccc(-c2nc(-c3ccc(O)c(O)c3)cs2)cc1`?
HPGD block: inconclusive; PNC inhibitor: -101.0; IMPase Li cell: inactive; IMPase inh: inactive; ALOX15B inhib: 3.98µM; ALOX12 inhib: 5.01µM

Results for Cc1cc2cc(CNC(=O)NC3CCCCC3)ccc2[nH]1 ?
HPGD block: inconclusive; PNC inhibitor: inactive; IMPase Li cell: inactive; IMPase inh: inactive; ALOX15B inhib: inactive; ALOX12 inhib: inactive

Results for COc1ccc(-c2nc(-c3ccccc3)[nH]c(=O)c2C#N)cc1 ?
HPGD block: 20µM; PNC inhibitor: inactive; IMPase Li cell: inactive; IMPase inh: inactive; ALOX15B inhib: inactive; ALOX12 inhib: inactive

What do the screens show for `O=C(Nc1ccc(Br)cc1)c1cccc(C(=O)Nc2ccc(Br)cc2)c1`?
IMPase inh: inactive

What do the screens show for `CCc1ccccc1NC(=O)c1nnn(CC(=O)Nc2cccc(C)c2C)c1N`?
HPGD block: inconclusive; PNC inhibitor: inactive; IMPase Li cell: 10µM; IMPase inh: inconclusive; ALOX15B inhib: inconclusive; ALOX12 inhib: inactive

Results for O=C(CSc1nnc(-c2cccs2)o1)N1CCCCC1 ?
HPGD block: 25µM; PNC inhibitor: inactive; IMPase Li cell: inactive; IMPase inh: inactive; ALOX15B inhib: inactive; ALOX12 inhib: inactive

What do the screens show for `O=C(OCc1nnc(-c2ccccc2)o1)c1ccc2c(c1)OCO2`?
HPGD block: 7.1µM; PNC inhibitor: inactive; IMPase Li cell: inactive; IMPase inh: inactive; ALOX15B inhib: inactive; ALOX12 inhib: inactive

What do the screens show for `c1ccc2c(N3CCNCC3)nc(-c3ccc4c(c3)OCO4)nc2c1`?
HPGD block: inactive; IMPase Li cell: inactive; ALOX15B inhib: inactive; ALOX12 inhib: inactive

Results for CCOC(=O)O[C@@H](C)OC(=O)[C@@H]1N2C(=O)[C@@H](NC(=O)[C@@H](N)c3ccccc3)[C@H]2SC1(C)C ?
HPGD block: inactive; IMPase Li cell: inactive; IMPase inh: inactive; ALOX15B inhib: inactive; ALOX12 inhib: inactive

How did COc1ccccc1-c1nccc(NCc2ccccc2)n1 do in these assays?
IMPase Li cell: inactive; ALOX15B inhib: inactive

Results for COc1cccc(C2C(C(=O)c3cc4cccc(OC)c4o3)=C(O)C(=O)N2c2cc(C)on2)c1OC (stereo not given) ?
HPGD block: inactive; PNC inhibitor: inactive; IMPase Li cell: 10µM; IMPase inh: inconclusive; ALOX15B inhib: inactive[2.29 µM]; ALOX12 inhib: inactive

How did CCC(=O)O do in these assays?
HPGD block: inactive; IMPase Li cell: inactive; ALOX15B inhib: inactive[0.0915 µM]; ALOX12 inhib: inactive[0.00818 µM]

What do the screens show for `O=C(NCCC1=CCCCC1)c1coc(=O)c(Br)c1`?
HPGD block: inactive; PNC inhibitor: inactive; IMPase Li cell: 28µM; IMPase inh: inactive; ALOX15B inhib: inactive; ALOX12 inhib: inactive

Results for O=C(O)C1CC=CCC1C(=O)N1CCN(c2nc(-c3ccccc3Cl)c3cc(Br)ccc3n2)CC1 (stereo not given) ?
HPGD block: inactive; PNC inhibitor: inactive; IMPase Li cell: 11µM; IMPase inh: inconclusive; ALOX15B inhib: inactive; ALOX12 inhib: inactive

What do the screens show for `O=C(C1CCCN(Cc2ccccc2Br)C1)N1CCCCC1` (stereo not given)?
HPGD block: 25µM; PNC inhibitor: inactive; IMPase Li cell: inactive; IMPase inh: inconclusive; ALOX15B inhib: inactive; ALOX12 inhib: inactive

Results for O=C1c2ccccc2S(=O)(=O)N1CC1CC(c2ccccc2Cl)=NO1 (stereo not given) ?
HPGD block: 14µM; PNC inhibitor: inactive; IMPase Li cell: inactive; ALOX12 inhib: inactive

How did CCCCCC(=O)/C=C/[C@@H]1[C@@H](C/C=C\CCCC(=O)O)[C@@H](O)C[C@H]1O do in these assays?
HPGD block: inactive; IMPase Li cell: inactive; ALOX12 inhib: inactive

How did O=S(=O)(Cc1ccccc1)N1CCn2c(nc3ccccc32)C1 do in these assays?
HPGD block: inactive; PNC inhibitor: -87; IMPase Li cell: inactive; IMPase inh: inactive; ALOX15B inhib: inactive; ALOX12 inhib: inactive

What do the screens show for `Cc1ccc(C(=O)OCC2OC3OC(C)(C)OC3C2O)cc1` (stereo not given)?
HPGD block: 4µM; PNC inhibitor: inactive; IMPase Li cell: inactive; IMPase inh: inactive; ALOX12 inhib: inactive
